The source of these data is PMC5700166.

Experiment in all cases: protein-binding microarray (PBM); PBM: ~300 nM protein, 6 mM HEPES pH 7.8, 80 mM KCl, 0.5 mM EDTA, 0.5 mM EGTA, 6% glycerol, 35 ng/ul poly-dIdC, 1% milk, 1 h, room temperature; Ap Aiptasia and Nv Nematostella (sea anemones) / Co Capsaspora / Aq Amphimedon (sponge) / Dm Drosophila / Hu human; RHD is the Rel homology domain; high values mean tight binding
Common to all, as to conditions: dsDNA, one strand shown

The target in one assay is T1, GST-Ap-NF-kB RHD (Exaiptasia pallida (Aiptasia), UniProt A0A913YAJ5 2-422).
T1 sequence: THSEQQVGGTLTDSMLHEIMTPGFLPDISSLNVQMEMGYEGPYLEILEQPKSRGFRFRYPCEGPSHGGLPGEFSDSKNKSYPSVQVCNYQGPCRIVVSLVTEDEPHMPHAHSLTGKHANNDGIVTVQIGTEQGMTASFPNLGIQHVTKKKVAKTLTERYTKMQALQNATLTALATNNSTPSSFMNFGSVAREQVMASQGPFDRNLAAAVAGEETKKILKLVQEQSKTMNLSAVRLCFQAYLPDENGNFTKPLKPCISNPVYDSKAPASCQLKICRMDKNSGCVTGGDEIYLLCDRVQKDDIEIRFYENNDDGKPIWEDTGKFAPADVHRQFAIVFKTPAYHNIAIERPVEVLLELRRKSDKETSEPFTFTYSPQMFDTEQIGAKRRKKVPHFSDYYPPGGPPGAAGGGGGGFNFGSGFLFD

Assay [1] deals with T2, GST-Nv-NF-kB (Cys allele) (Nematostella vectensis, UniProt E5G601 2-411).
T2 sequence: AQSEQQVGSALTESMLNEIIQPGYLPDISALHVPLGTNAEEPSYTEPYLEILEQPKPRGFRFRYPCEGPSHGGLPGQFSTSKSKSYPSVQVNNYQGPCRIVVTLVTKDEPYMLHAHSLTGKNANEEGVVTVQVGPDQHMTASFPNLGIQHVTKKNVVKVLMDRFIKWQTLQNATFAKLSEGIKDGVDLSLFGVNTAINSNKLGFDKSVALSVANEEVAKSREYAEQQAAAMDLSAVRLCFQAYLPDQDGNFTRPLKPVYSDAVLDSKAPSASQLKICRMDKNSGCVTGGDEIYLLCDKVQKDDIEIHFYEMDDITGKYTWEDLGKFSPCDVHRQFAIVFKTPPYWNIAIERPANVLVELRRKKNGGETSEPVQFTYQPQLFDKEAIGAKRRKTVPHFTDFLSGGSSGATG

A further assay has as its target T3, GST-Dm-Relish (Drosophila melanogaster, UniProt Q94527 99-473).
T3 sequence: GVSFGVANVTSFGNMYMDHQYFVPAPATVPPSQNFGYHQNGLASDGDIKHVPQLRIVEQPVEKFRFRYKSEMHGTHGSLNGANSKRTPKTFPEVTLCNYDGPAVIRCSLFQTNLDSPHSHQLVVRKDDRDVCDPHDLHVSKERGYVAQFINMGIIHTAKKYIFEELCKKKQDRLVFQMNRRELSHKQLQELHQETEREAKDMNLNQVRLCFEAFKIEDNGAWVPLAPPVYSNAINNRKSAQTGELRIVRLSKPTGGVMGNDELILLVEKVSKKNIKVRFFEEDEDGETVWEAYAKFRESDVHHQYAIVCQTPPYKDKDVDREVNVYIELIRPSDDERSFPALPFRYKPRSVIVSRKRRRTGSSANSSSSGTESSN

A further assay addresses T4, GST-Aq-NF-kB (Amphimedon queenslandica, UniProt A9Y5G7 2-389).
T4 sequence: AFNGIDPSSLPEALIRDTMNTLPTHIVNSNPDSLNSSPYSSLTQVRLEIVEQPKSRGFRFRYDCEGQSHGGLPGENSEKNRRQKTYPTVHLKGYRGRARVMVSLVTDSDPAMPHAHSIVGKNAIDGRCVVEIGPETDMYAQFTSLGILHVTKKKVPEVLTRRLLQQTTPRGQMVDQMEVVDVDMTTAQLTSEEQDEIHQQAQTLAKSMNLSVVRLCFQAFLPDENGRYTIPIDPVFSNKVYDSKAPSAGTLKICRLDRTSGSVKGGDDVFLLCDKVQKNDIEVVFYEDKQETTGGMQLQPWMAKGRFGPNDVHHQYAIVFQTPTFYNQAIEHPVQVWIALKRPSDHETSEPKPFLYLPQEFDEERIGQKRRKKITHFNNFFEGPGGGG

As to “CCGATTAACATCAAAAATTTACCTGATGTTAATCGGGTCTTGATTCGCTTGACGCTGCTG”, the binding signal with GST-Ap-NF-kB RHD is 1.32 z-score; in assay [1], 3.04 z-score; with GST-Dm-Relish, 4.45 z-score; with GST-Aq-NF-kB it was 2.7 z-score.

As for “CCGATTAACATCAAGGGCATTCCTGATGTTAATCGGGTCTTGATTCGCTTGACGCTGCTG”, the binding signal with GST-Ap-NF-kB RHD stood at 1.84 z-score; in assay [1] it was 1 z-score; with GST-Dm-Relish it was 2.4 z-score; with GST-Aq-NF-kB it was 3.02 z-score.

As to “CCGATTAACATCAGGGATATCCATGATGTTAATCGGGTCTTGATTCGCTTGACGCTGCTG”, the binding signal with GST-Ap-NF-kB RHD was found to be 1.84 z-score; in assay [1], 1.09 z-score; in the assay with GST-Dm-Relish it was 2.52 z-score; with GST-Aq-NF-kB, 2.44 z-score.

With “CCGATTAACATCAAGGAAAACCCTGATGTTAATCGGGTCTTGATTCGCTTGACGCTGCTG”, the binding signal with GST-Ap-NF-kB RHD was 2.67 z-score; in assay [1], 2.33 z-score; with GST-Dm-Relish, 4.56 z-score; with GST-Aq-NF-kB, 4.66 z-score.

With “CCGATTAACATCAAGGGGGTCCCTGATGTTAATCGGGTCTTGATTCGCTTGACGCTGCTG”, the binding signal in the assay with GST-Ap-NF-kB RHD turned out to be 5.89 z-score; in assay [1], 3.29 z-score; with GST-Dm-Relish it was 7.16 z-score; with GST-Aq-NF-kB, 4.47 z-score.

As to “CCGATTAACATCAGAAATCCCGATGATGTTAATCGGGTCTTGATTCGCTTGACGCTGCTG”, the binding signal came out at 3.14 z-score in the assay with GST-Ap-NF-kB RHD, 2.98 z-score in assay [1], 3.98 z-score in the assay with GST-Dm-Relish and 2.24 z-score with GST-Aq-NF-kB.

On to “CCGATTAACATCAGGAATAACCCTGATGTTAATCGGGTCTTGATTCGCTTGACGCTGCTG”, for which the binding signal with GST-Ap-NF-kB RHD stood at 1.87 z-score; in assay [1], 2.62 z-score; with GST-Dm-Relish it was 3.23 z-score; with GST-Aq-NF-kB, 5.81 z-score.

Regarding “CCGATTAACATCAAAAAAAGTCCTGATGTTAATCGGGTCTTGATTCGCTTGACGCTGCTG”, the binding signal amounted to 1.18 z-score with GST-Ap-NF-kB RHD, 1.72 z-score in assay [1], 5.69 z-score with GST-Dm-Relish and 4.05 z-score in the assay with GST-Aq-NF-kB.

For the sequence “CCGATTAACATCAGGAAAACCCATGATGTTAATCGGGTCTTGATTCGCTTGACGCTGCTG”, the binding signal with GST-Ap-NF-kB RHD was 2.63 z-score; in assay [1], 2.25 z-score; with GST-Dm-Relish it was 4.78 z-score; in the assay with GST-Aq-NF-kB, 4.02 z-score.

With “CCGATTAACATCAGGGAGTTCCATGATGTTAATCGGGTCTTGATTCGCTTGACGCTGCTG”, the binding signal in the assay with GST-Ap-NF-kB RHD turned out to be 2.73 z-score; in assay [1] it was 3.31 z-score; with GST-Dm-Relish, 4.43 z-score; in the assay with GST-Aq-NF-kB, 4.38 z-score.

As to “CCGATTAACATCAGGGGTTCCACTGATGTTAATCGGGTCTTGATTCGCTTGACGCTGCTG”, the binding signal with GST-Ap-NF-kB RHD was 2.77 z-score; in assay [1], 2.46 z-score; with GST-Dm-Relish, 5.79 z-score; with GST-Aq-NF-kB it was 3.97 z-score.

Consider “CCGATTAACATCACGGTACTTCCTGATGTTAATCGGGTCTTGATTCGCTTGACGCTGCTG”, for which the binding signal with GST-Ap-NF-kB RHD turned out to be 2.38 z-score; in assay [1] it was 2.66 z-score; with GST-Dm-Relish, 7.59 z-score; with GST-Aq-NF-kB, 2.93 z-score.

As to “CCGATTAACATCAGGGACCGCCCTGATGTTAATCGGGTCTTGATTCGCTTGACGCTGCTG”, the binding signal in the assay with GST-Ap-NF-kB RHD worked out at 4.16 z-score; in assay [1], 3.55 z-score; with GST-Dm-Relish, 1.91 z-score; with GST-Aq-NF-kB it was 6.48 z-score.

Turning to “CCGATTAACATCAAGGGCTTCCCTGATGTTAATCGGGTCTTGATTCGCTTGACGCTGCTG”, the binding signal was determined as 1.53 z-score with GST-Ap-NF-kB RHD, 1.82 z-score in assay [1], 7.18 z-score in the assay with GST-Dm-Relish and 3.85 z-score with GST-Aq-NF-kB.

Take “CCGATTAACATCAAAATTTCACCTGATGTTAATCGGGTCTTGATTCGCTTGACGCTGCTG”: the binding signal with GST-Ap-NF-kB RHD is 1.14 z-score; in assay [1] it was 2.14 z-score; in the assay with GST-Dm-Relish, 2.34 z-score; with GST-Aq-NF-kB, 1.7 z-score.

As to “CCGATTAACATCAGAAAAAACCCTGATGTTAATCGGGTCTTGATTCGCTTGACGCTGCTG”, the binding signal was 3.95 z-score with GST-Ap-NF-kB RHD, 4.93 z-score in assay [1], 6.15 z-score with GST-Dm-Relish and 6.47 z-score in the assay with GST-Aq-NF-kB.

Take “CCGATTAACATCAAGGGTTTTCCTGATGTTAATCGGGTCTTGATTCGCTTGACGCTGCTG”: the binding signal in the assay with GST-Ap-NF-kB RHD came to 3.57 z-score; in assay [1] it was 3.39 z-score; with GST-Dm-Relish it was 4.7 z-score; with GST-Aq-NF-kB it was 5.2 z-score.

For the sequence “CCGATTAACATCAACAAAGTCCCTGATGTTAATCGGGTCTTGATTCGCTTGACGCTGCTG”, the binding signal with GST-Ap-NF-kB RHD was 4.89 z-score; in assay [1] it was 5.37 z-score; with GST-Dm-Relish, 5.26 z-score; in the assay with GST-Aq-NF-kB, 4.25 z-score.

With “CCGATTAACATCAGGGCAAACCCTGATGTTAATCGGGTCTTGATTCGCTTGACGCTGCTG”, the binding signal came to 1.34 z-score with GST-Ap-NF-kB RHD, 1.88 z-score in assay [1], 1.14 z-score with GST-Dm-Relish and 4.6 z-score with GST-Aq-NF-kB.

In the case of “CCGATTAACATCAGGAGGCCCCCTGATGTTAATCGGGTCTTGATTCGCTTGACGCTGCTG”, the binding signal with GST-Ap-NF-kB RHD turned out to be 4.97 z-score; in assay [1] it was 2.51 z-score; with GST-Dm-Relish it was 2.71 z-score; with GST-Aq-NF-kB, 5.1 z-score.

In the case of “CCGATTAACATCACGGACTTCCCTGATGTTAATCGGGTCTTGATTCGCTTGACGCTGCTG”, the binding signal was 2.56 z-score with GST-Ap-NF-kB RHD, 2.62 z-score in assay [1], 7.44 z-score with GST-Dm-Relish and 5.45 z-score with GST-Aq-NF-kB.

For the sequence “CCGATTAACATCAGGAAATGCCCTGATGTTAATCGGGTCTTGATTCGCTTGACGCTGCTG”, the binding signal with GST-Ap-NF-kB RHD worked out at 1.98 z-score; in assay [1], 3.05 z-score; with GST-Dm-Relish, 1.68 z-score; with GST-Aq-NF-kB it was 5.41 z-score.

On to “CCGATTAACATCAAGGGAAGCCCTGATGTTAATCGGGTCTTGATTCGCTTGACGCTGCTG”, for which the binding signal worked out at 2.12 z-score with GST-Ap-NF-kB RHD, 1.83 z-score in assay [1], 7.5 z-score in the assay with GST-Dm-Relish and 3.99 z-score in the assay with GST-Aq-NF-kB.

Take “CCGATTAACATCAGGGAAGCCCATGATGTTAATCGGGTCTTGATTCGCTTGACGCTGCTG”: the binding signal with GST-Ap-NF-kB RHD was determined as 1.18 z-score; in assay [1], 1.19 z-score; in the assay with GST-Dm-Relish, 8.29 z-score; in the assay with GST-Aq-NF-kB, 3.64 z-score.

For the sequence “CCGATTAACATCACGGGACTTCCTGATGTTAATCGGGTCTTGATTCGCTTGACGCTGCTG”, the binding signal with GST-Ap-NF-kB RHD came out at 5.89 z-score; in assay [1], 6.03 z-score; in the assay with GST-Dm-Relish, 7.87 z-score; in the assay with GST-Aq-NF-kB it was 6.21 z-score.

Take “CCGATTAACATCAGAAATTTACCTGATGTTAATCGGGTCTTGATTCGCTTGACGCTGCTG”: the binding signal turned out to be 1.1 z-score with GST-Ap-NF-kB RHD, 2.05 z-score in assay [1], 2.77 z-score in the assay with GST-Dm-Relish and 2.09 z-score with GST-Aq-NF-kB.

Consider “CCGATTAACATCACGGAAAGCCCTGATGTTAATCGGGTCTTGATTCGCTTGACGCTGCTG”, for which the binding signal was found to be 1.02 z-score in the assay with GST-Ap-NF-kB RHD, 1 z-score in assay [1], 2.9 z-score with GST-Dm-Relish and 4.35 z-score with GST-Aq-NF-kB.

For the sequence “CCGATTAACATCAGGACAGTCCCTGATGTTAATCGGGTCTTGATTCGCTTGACGCTGCTG”, the binding signal came out at 4.92 z-score with GST-Ap-NF-kB RHD, 5.23 z-score in assay [1], 3.04 z-score with GST-Dm-Relish and 7.13 z-score with GST-Aq-NF-kB.

As to “CCGATTAACATCAGGAAAATACCTGATGTTAATCGGGTCTTGATTCGCTTGACGCTGCTG”, the binding signal worked out at 1.22 z-score in the assay with GST-Ap-NF-kB RHD, 2.3 z-score in assay [1], 4.66 z-score with GST-Dm-Relish and 4.29 z-score in the assay with GST-Aq-NF-kB.
